The panel holds about 83,000 compounds, 20% with a hit somewhere; the sample as a whole holds those more often.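 The test compound was applied at a single concentration to cells in 96-well plates for 48 hours, and percent growth was recorded.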 Values without a mark were called inactive. The source made the active and inactive calls. Rule for the calls: active = growth percent below 10; inactive = the rest.
Key:
Assay in all cases: NCI-60 one-dose screen, 48 h (100 = growth as untreated, 0 = no growth, -100 = all killed)
Settings in all cases: 10 µM unless noted
[1] = test system: RPMI-8226 leukemia
[2] = test system: OVCAR-8 ovarian
[3] = test system: OVCAR-5 ovarian
[4] = test system: OVCAR-4 ovarian
[5] = test system: IGROV1 ovarian
[6] = test system: OVCAR-3 ovarian
[7] = test system: HS 578T breast
[8] = test system: NCI/ADR-RES ovarian
[9] = test system: T-47D breast

Row | SMILES | growth [1] | growth [2] | growth [3] | growth [4] | growth [5] | growth [6] | growth [7] | growth [8] | growth [9]
1 | COC(=O)/C(CCC=C(C)C)=C1\[C@@H](OC(C)=O)C[C@@]2(C)[C@H]1C[C@@H](O)[C@H]1[C@@]3(C)CC[C@H](NCCCNCCCCNCCCN)[C@@H](C)[C@@H]3CC[C@@]12C | 20.2% | 54.6% | 88.1% | 85.1% | 41.9% | 83% | 82.7% | 65.9% | 57%
2 | COc1cc(/C=C2\Oc3cc(OCCCN4CCCC4)ccc3C2=O)cc(OC)c1 | 49.4% | 56.4% | 89.4% | 75.2% | 51% | – | 70.2% | 80.8% | 88.8%
3 | NCCCNc1nc2ccccc2c2c(=O)c3cc(F)ccc3sc12 | -2.73% (active) | 2.1% (active) | 26.8% | 33% | 20.1% | -16.4% (active) | 34.6% | 11.4% | -39% (active)
4 | COc1cc(/C=C2\CN(C)C/C(=C\c3cc(CN4CCCCC4)c(O)c(OC)c3)C2=O)cc(CN2CCCCC2)c1O | 25.9% | 39.2% | 38.8% | 38.6% | 68.4% | 7.74% (active) | 81.9% | 70.7% | 67.2%
5 | COC(=O)c1c2c(c(C)[n+]([O-])c1C)C(=O)C=C(NCc1ccc(F)c(F)c1)C2=O | -6.01% (active) | -2.54% (active) | -83.1% (active) | -98.7% (active) | -67.3% (active) | -47.2% (active) | – | -17.5% (active) | -42.5% (active)
6 | Fc1cccc(COc2ccc(Nc3ncnc4onc(-c5ccccc5)c34)cc2)c1 | 12.5% | 29.2% | 9.86% (active) | 43.3% | 24.5% | 0.458% (active) | -16.7% (active) | 46.5% | 45.4%
7 | O=C1/C(=C/c2ccc(O)cc2)COc2ccc(O)c(O)c21 | -6.76% (active) | 17.6% | 43.7% | 43.7% | 8.79% (active) | – | 47.4% | 27.2% | 11.8%
8 | Cc1cc2c(c(C)c1Cl)C(=O)/C(=C/c1ccco1)O2 | 87% | 102% | 114% | 63.3% | 59.2% | 104% | – | 104% | 47.5%
9 | COc1ccc2c(c1)C=C1CSCC3=Cc4cc(OC)ccc4OC13O2 | 19.5% | 25.4% | 41.1% | 47.8% | 31.6% | -6.42% (active) | -0.917% (active) | -1.58% (active) | 48.4%
10 | Nc1nc(-c2ccccc2Br)nn1-c1nc2ccccc2s1 | 102% | 97.6% | 98% | 101% | 101% | 108% | 104% | 105% | 105%
11 | Cc1cccc2c(=O)c3c(sc12)c(N1CCNCC1)nc1ccccc13 | 7.41% (active) | 83.9% | 90.2% | 73.9% | 33.6% | 63.7% | 73% | 83.1% | 86.9%
12 | COC(=O)/C(CCC=C(C)C)=C1\[C@@H](OC(C)=O)C[C@@]2(C)[C@H]1C[C@@H](O)[C@H]1[C@@]3(C)CC[C@H](NCc4ccccc4)[C@@H](C)[C@@H]3CC[C@@]12C | 16.9% | 76.1% | 88.7% | 61.2% | 70.3% | 69.6% | 67.3% | 64.6% | 62.3%
13 | CS(=O)(=O)Nc1ccc(C(=O)NC(C(=O)NO)c2ccc(-c3cccc(F)c3)cc2)cc1 (centres undefined) | 82.8% | 97.3% | 31.6% | 70.9% | 39.6% | 64.7% | 73% | 66.6% | 82.4%
14 | COc1cc(CNC(=O)Cc2ccccc2)ccc1OCc1cn(-c2ccc(F)cc2)nn1 | 89.8% | 95.5% | 108% | 78.2% | 106% | 107% | 99.1% | 94.7% | 94.7%
15 | COC(=O)c1c2c(c(C)[n+]([O-])c1C)C(=O)C=C(NCc1ccccc1)C2=O | -0.203% (active) | 4.33% (active) | -63.3% (active) | -95% (active) | -56.6% (active) | -35.4% (active) | – | -14% (active) | -34.4% (active)
16 | C[C@@H](C(=O)NCCCC#Cc1cnc(Nc2ccc(C#N)cc2)nc1NC1CC1)N(C)C(=O)/C=C/CN(C)C | 14.9% | 55.9% | 66.3% | 38.7% | 41.1% | 29.3% | 59% | 78.2% | 54.9%
17 | CCCN1CCN(c2ccc3nc(-c4ccc5nc(-c6cc(OC)ccc6OC)[nH]c5c4)[nH]c3c2)CC1 | -17% (active) | 106% | 113% | 81.1% | 103% | 122% | – | 111% | 98.8%
18 | O=C1/C(=C/c2cccc(O)c2)COc2ccc(O)cc21 | -10.6% (active) | 68.7% | 105% | 98.1% | 78.1% | 55.5% | 101% | 96.7% | 86.8%
19 | CCN1C(=O)N(c2ccccc2)C2Nn3c(s/c(=C4\C(=O)N(C(C)C)c5ccccc54)c3=O)=NC21 (centres undefined) | 97.7% | 103% | 102% | 105% | 99.6% | 117% | – | 109% | 102%
20 | Clc1ccc(Oc2ccc(Nc3ncnc4onc(-c5ccccc5)c34)cc2)c(Cl)c1 | 90.8% | 97.7% | 101% | 81.5% | 94.5% | 109% | 99.5% | 96.8% | 83.5%
21 | O=S(=O)(Nc1ncccn1)c1ccc(NC2Nc3nc4ccccc4nc3S2)cc1 (centres undefined) | 99% | 98.8% | 96.4% | 102% | 96.3% | 109% | – | 99.6% | 101%
22 | COc1cccc2c1C=C1CCCCC3=Cc4c(OC)cccc4OC13O2 | 42.6% | 53.1% | 63.9% | 57.7% | 57.5% | 14.2% | 42.8% | 16.5% | 40.3%
23 | COC(=O)/C(CCC=C(C)C)=C1\[C@@H](OC(C)=O)C[C@@]2(C)[C@H]1C[C@@H](O)[C@H]1[C@@]3(C)CC[C@H](NCCO)[C@@H](C)[C@@H]3CC[C@@]12C | 101% | 101% | 104% | 107% | 99.4% | 105% | 93.3% | 101% | 103%
24 | O=C1/C(=C\c2ccc[nH]2)c2ccccc2N1c1ccccc1 | 94.4% | 102% | 87.9% | 67.7% | 84.5% | – | 92.3% | 90.2% | 64.9%
25 | Cc1cc2c(c(C)c1Cl)C(=O)/C(=C/c1cccc([N+](=O)[O-])c1)O2 | 108% | 94.4% | 100% | 86.5% | 96.6% | – | 95.8% | 101% | 98.4%
26 | Cn1cc(-c2ccc3ncc(-c4ccc(CC(=O)Nc5cc(C(C)(C)C)no5)cc4)nc3c2)cn1 | 32.3% | 37% | 74.6% | 31.9% | 19.3% | 49.3% | 25.9% | 43.7% | 25.5%

— PubChem BioAssay (NCI)
